# Measured values: PubChem BioAssay AID1259318 (Sanford-Burnham Center for Chemical Genomics, 2017)
# Screen size: about 370,000 compounds; about 3,000 (0.81%) were called active.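 The calls were made as follows: active = activity above about 14% (limit read from the data; passing the limit was not always enough); inactive = the rest.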 The entries come from a sample that favours actives as a whole. Where a SMILES comes first, the peptide text is derived from it. Side-chain parts run from the residue outwards. [ ]: non-standard residue; d: D form. The star is where a group is joined. X1 = CCC(C)C(N)C1=NC(C(=O)*)CS1; Orn = NCCC[CH](N)C(=O)O
# Target: Nuclear receptor subfamily 1 group D member 1 (Homo sapiens) (UniProt P20393)
# Assay: Rev-erbα–DNA interaction modulation – biochemical, FITC-DNA, fluorescence polarization, uHTS, primary screen (AID 1259318);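 also: 0% = DMSO wells with 35 nM protein and 100% = DMSO wells with 750 nM protein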
# Conditions: Rev-erbα–FITC-DNA binding, 90 min, at 10 µM, stronger effect = higher value
# Nuclear receptor subfamily 1 group D member 1 (Homo sapiens), sequence (P20393 whole entry, looked up): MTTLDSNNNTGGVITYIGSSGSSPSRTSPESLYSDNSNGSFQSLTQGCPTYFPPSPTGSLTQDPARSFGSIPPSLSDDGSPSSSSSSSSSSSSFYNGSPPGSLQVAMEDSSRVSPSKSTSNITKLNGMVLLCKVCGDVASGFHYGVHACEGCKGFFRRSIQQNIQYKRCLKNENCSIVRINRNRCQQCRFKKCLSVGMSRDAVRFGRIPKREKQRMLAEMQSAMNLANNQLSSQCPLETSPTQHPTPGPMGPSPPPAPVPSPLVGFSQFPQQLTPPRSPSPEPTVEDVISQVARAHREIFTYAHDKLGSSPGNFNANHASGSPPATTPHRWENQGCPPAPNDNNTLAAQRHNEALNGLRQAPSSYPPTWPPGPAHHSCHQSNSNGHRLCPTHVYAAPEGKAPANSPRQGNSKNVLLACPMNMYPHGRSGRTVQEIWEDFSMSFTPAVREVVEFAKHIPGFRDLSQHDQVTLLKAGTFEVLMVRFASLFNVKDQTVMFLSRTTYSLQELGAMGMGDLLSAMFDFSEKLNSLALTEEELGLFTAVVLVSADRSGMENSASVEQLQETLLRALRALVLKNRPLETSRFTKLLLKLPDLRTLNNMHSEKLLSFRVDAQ
row,Compound,activity
1,CCCN(CCC)CCCNC(=O)CNC(=O)c1nn(-c2ccc(OC)cc2)c(=O)c2ccccc12,2.42% (inactive)
2,CN(C)S(=O)(=O)c1ccc(N2CCCC2)c(C(=O)NCc2ccccc2)c1,5% (inactive)
3,S=C1Nc2cc(Cl)ccc2Sc2ccccc21,-3.11% (inactive)
4,COc1cc(OC)cc(C(=O)NCCSCc2ccc(Cl)cc2)c1,-1.8% (inactive)
5,Cc1nc(Nc2ccccc2C)c2cnn(C)c2n1,3.28% (inactive)
6,CCC(C)C(N)C1=NC(C(=O)NC(CC(C)C)C(=O)NC(CCC(=O)O)C(=O)NC(C(=O)NCCCCC2NC(=O)C(CC(N)=O)NC(=O)C(CC(=O)O)NC(=O)C(Cc3cnc[nH]3)NC(=O)C(Cc3ccccc3)NC(=O)C(C(C)CC)NC(=O)C(CCCN)NC2=O)C(C)CC)CS1 (stereo not drawn) (cyclo(DNK([Ile-Glu-Leu-X1])[Orn]IFH); configuration not given here),-1.28% (inactive)
7,COC(=O)Cn1c2ccc(C)cc2c2nc(C)sc21,5.92% (inactive)
8,CC12CCC(=O)C=C1CCC1C2[C@@H](O)CC2(C)C1CC[C@]2(O)C(=O)COP(=O)(O)O (some centres not stated),1.93% (inactive)
9,COc1ccc(OC)c(C2C3=C(N=c4s/c(=C\c5cccc(O)c5)c(=O)n42)c2ccccc2CC3)c1 (configuration not stated),-1.04% (inactive)
10,Cn1c(=O)c2c(-c3cccc(Br)c3)c(C#N)c(N)nc2n(C)c1=O,-4.07% (inactive)
11,CCOc1ccc(C(=O)Nc2nccs2)cc1[N+](=O)[O-],13.7% (inactive)
12,O=C(CSc1nc2ccccc2c(=O)n1CCCO)NC1CC1,4.03% (inactive)
13,O=C(Nc1ccc(F)c(Cl)c1)C1CCN(S(=O)(=O)c2cccnc2)CC1,-4.36% (inactive)
14,CCN(CC(=O)Nc1c(F)cccc1F)C(=O)C1CCC1,-2.66% (inactive)
15,COc1ccc(CNC(=O)C2CCN(C(=O)c3ccco3)CC2)cc1,-1.19% (inactive)
16,O=C(CN1CCCc2ccccc21)NCc1ccc(F)cc1,0.36% (inactive)
17,CCN(CCCNC(=O)c1ccc2c(c1)NC(=O)CN2C)c1cccc(C)c1,-3.82% (inactive)
18,CC(C)CN(C(=O)c1cccc(S(=O)(=O)N2CCCCC2)c1)C1CCS(=O)(=O)C1 (configuration not stated),5.44% (inactive)
19,O=C(CSc1ccc(-c2ccc(F)cc2)nn1)Nc1ccc2c(c1)OCCO2,-5.86% (inactive)
20,Cc1cc(C(=O)OCC(=O)Nc2ccc(F)c(F)c2)c(C)o1,4.64% (inactive)
21,COc1ccccc1CCNC(=O)C1CCN(c2nc(C)cc(C)n2)CC1,2.47% (inactive)
22,COc1ccc(CCNC(=O)CSc2nc3c([nH]2)c(=O)n(C)c(=O)n3C)cc1,-0.29% (inactive)
23,Cn1c(=O)n(C)c2cc(/C=N/NC(=O)c3cccc(Br)c3)ccc21,49.2% (active)
24,CC(C)N(C(=O)Cn1c(SCC(=O)N2CCN(c3ccccc3)CC2)nc2ccccc21)C(C)C,1.23% (inactive)
25,CCOC(=O)c1sc(=NC(=O)c2ccc(Br)cc2)n(C)c1C,51.4% (active)
26,Clc1ccc(-n2c(COc3ccccc3)nnc2SCc2nc3ccccc3[nH]2)cc1,-0.37% (inactive)

row,Compound,activity
1,COc1ccc(CCNC(=O)CSc2nc(-c3ccc(OC)c(OC)c3)ccc2C#N)cc1,56% (active)
2,COC(=O)c1sc(NC(=O)c2ccc(OC)cc2OC)nc1C,28.7% (active)
3,CC1OC(O[C@H]2/C=C/C=C/C=C/C=C/C=C/C=C/C=C/[C@H](C)[C@@H](O)[C@@H](C)[C@H](C)OC(=O)CC(O)CC(O)CCC(O)C(O)CC(O)CC3(O)C[C@H](O)C(C(=O)O)C(C2)O3)C(O)[C@H](N)C1O (some centres not stated),1.39% (inactive)
4,CCn1c(=O)n2n(c1=O)[C@@]1(C=C3CCCC[C@H]32)N=C(NC(=O)c2ccccc2)N(Cc2ccccc2)[C@H]1Cc1ccccc1,-9.89% (inactive)
5,c1ccc2c(-c3nn4nnnc4c4ccccc34)cccc2c1,28.7% (active)
6,O=C(CCn1c(SCC(=O)c2ccccc2)nc2ccccc2c1=O)NCc1ccc(F)cc1,26.1% (active)
7,COc1ccccc1NC(=O)c1cc(N2C(=O)C3C4CCC(C4)C3C2=O)ccc1Cl (configuration not stated),-4.24% (inactive)
8,CC1CN(C(=O)c2ccc3c(c2)OCO3)OC(c2ccccc2)O1 (configuration not stated),8.07% (inactive)
9,C/C=C/C=C/C(=O)OCC(=O)Nc1ccc(Cl)cc1,-1.79% (inactive)
10,COc1ccc(CC(=O)Nc2ccc(-c3nnc(-c4ccc(C)cc4)o3)cc2)cc1,26.4% (active)
11,O=C(Nc1cccc(Cl)c1)OC1CC2CC1[C@H]1CCCCN1[C@H]2Cc1ccccc1 (some centres not stated),0.26% (inactive)
12,COC(=O)Nc1ccc(S(=O)(=O)N(C)CC(F)(F)C(F)F)cc1,3.77% (inactive)
13,COc1cc(/C=C/C(=O)n2cnc3ccccc32)cc(OC)c1OC,11.5% (inactive)
14,CCCCCCCCCc1ccc(OCCOCCOCCOCCOCCOCCOCCOCCOCCO)cc1,2.2% (inactive)
15,CC(=O)C1=C(C)N(Cc2ccccc2)C(=S)NC1c1cccc(Br)c1 (configuration not stated),-3.28% (inactive)
16,COc1cccc(NS(=O)(=O)c2ccc3[nH]cc(C(=O)NCCCOC(C)C)c(=O)c3c2)c1,5.55% (inactive)
17,CCOC(=O)c1ccc(NC(=S)Nc2cc(C)cc(C)n2)cc1,25.7% (active)
18,O=C(OCc1ccccc1)c1ccc(O)cc1,-3.01% (inactive)
19,COc1cc(NC(=O)c2ccccc2NS(=O)(=O)c2ccc(Cl)s2)cc(OC)c1,0.46% (inactive)
20,O=C(O[C@@H]1[C@H](Cc2ccccc2)NS(=O)(=O)[C@H]2C[C@@H]3C=C[C@]12O3)c1ccccc1Br,4.17% (inactive)
21,Cc1ccc(SCC2=NNC(=O)C2)cc1,-1.27% (inactive)
22,CC(C)C(C)(C#N)NC(=O)CSc1nncn1-c1ccccc1 (configuration not stated),3.69% (inactive)
23,O=c1cc(Cl)c2ccccc2n1-c1ccccc1,-2.63% (inactive)
24,CS(=O)(=O)N(Cc1ccccc1)c1ccc(C(=O)NN=C2CCCCCC2)cc1,1.02% (inactive)
25,Cc1ccc(CC(=O)Nc2cccc(C#N)c2)cc1,0.97% (inactive)
26,COc1ccc(-n2c(COc3ccc(C)cc3)nnc2SCC(=O)Nc2ccc(Oc3ccccc3)cc2)cc1,-3.25% (inactive)
